Our source for the outcome and AC50 values is PubChem BioAssay (EPA / NIEHS).

The source made the active and inactive calls. Rule for the calls: active = hit-call score of the fitted dose curve at least 0.9, where 1 is the maximum; inactive = score below 0.9.

Experiment [1] in a line: CEETOX_H295R_ESTRONE: CeeTox H295R High-throughput Steroidogenesis Assay for Estrone (AID 2283441).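 Note: estrone secreted into medium measured by LC-MS/MS after dansyl derivatization.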 To be noted: actives raise or lower the signal. In short, it runs like this:
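H295R cells prestimulated 48 h with 10 uM forskolin, then exposed 48 h to chemicals in 0.1% DMSO final; estrone in medium extracted with MTBE, dansyl-derivatized, quantified by HPLC-MS/MS; bidirectional fitting versus DMSO, viability by MTT.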

The nature of experiment [2]: CEETOX_H295R_PROG: CeeTox H295R High-throughput Steroidogenesis Assay for Progesterone (PROG) (AID 2283442). The following applies: actives raise or lower the signal. Put shortly: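 Progesterone secreted by human H295R cells was measured by LC-MS/MS following 48 h chemical exposure at 0.1% DMSO, preceded by 48 h forskolin (10 uM) stimulation. Same-well MTT viability; cytotoxic concentrations diluted 10- or 100-fold and retested.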

A short description of experiment [3]: CEETOX_H295R_TESTO: CeeTox H295R High-throughput Steroidogenesis Assay for Testosterone (TESTO) (AID 2283457).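 Note: cells exposed to chemicals for 48 h before medium collection.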 To be noted: actives raise or lower the signal. Put shortly:
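Testosterone secreted into the medium over 48 h by H295R cells (maximum passage 10) was quantified by LC-MS/MS after MTBE extraction. Fitted in both directions against DMSO, with concentrations diluted until MTT viability was ≥70%.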

Read-out in experiment [4]: Tumor necrosis factor receptor superfamily member 6 (Homo sapiens) (UniProt P25445)
The experiment can be described thus: LTEA_HepaRG_FAS: Life Technologies and Expression Analysis (LTEA) Assay for Fas cell surface death receptor (FAS) using HepaRG (AID 2283447). The following applies: mRNA level, 48 h; actives raise or lower the signal. In short, it runs like this:
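Differentiated human HepaRG cells, pre-cultured 48 h, were exposed in duplicate for 48 h to 8-point half-log concentrations (top 100 uM, 0.5% DMSO) in serum-free induction medium; FAS mRNA measured by qRT-PCR, normalized to ACTB/GAPDH/POLR2A, bidirectional fit versus DMSO.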

Read-out in experiment [5]: Fatty acid synthase (Homo sapiens) (UniProt P49327)
The experiment can be described thus: LTEA_HepaRG_FASN: Life Technologies and Expression Analysis (LTEA) Assay for Fatty Acid Synthase (FASN) using HepaRG (AID 2283448). To be noted: mRNA level, 48 h; actives raise or lower the signal. In short, it runs like this: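 FASN expression changes, up or down relative to 0.5% DMSO, were measured by qRT-PCR in human HepaRG cells after 48 h treatment with chemicals at eight concentrations (half-log steps from 100 uM).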

Read-out in experiment [6]: Cyclin D2 (CCND2), CCND2 (gene 894)
As to the kind of experiment: LTEA_HepaRG_CCND2: Life Technologies and Expression Analysis (LTEA) Assay for Cyclin D2 (CCND2) using HepaRG (AID 2283449).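 Note: CCND2 transcript measured by TaqMan qRT-PCR and normalised to three housekeeping genes.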 To be noted: mRNA level, 48 h; actives raise or lower the signal. Put shortly: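 Differentiated human HepaRG cells were exposed for 48 h in serum-free induction medium to eight half-log concentrations topping at 100 uM (0.5% DMSO vehicle). CCND2 mRNA was quantified by TaqMan qRT-PCR, normalised to ACTB, GAPDH and POLR2A, and fitted bidirectionally against DMSO.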

Read-out in experiment [7]: Cyclin Dependent Kinase Inhibitor 1A (CDKN1A), CDKN1A (gene 1026)
The experiment can be described thus: LTEA_HepaRG_CDKN1A: Life Technologies and Expression Analysis (LTEA) Assay for Cyclin Dependent Kinase Inhibitor 1A (CDKN1A) using HepaRG (AID 2283450). To be noted: mRNA level, 48 h; actives raise or lower the signal. Put shortly: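 Expression quantified by Fluidigm qRT-PCR with ACTB, GAPDH and POLR2A normalization, fitted bidirectionally against 0.5% DMSO. Cells: HepaRG, plated 48 h then treated 48 h in serum-free induction medium, top concentration 100 uM with half-log dilutions.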

Read-out in experiment [8]: Cyclin D1 (CCND1), CCND1 (gene 595)
The experiment can be described thus: LTEA_HepaRG_CCND1: Life Technologies and Expression Analysis (LTEA) Assay for Cyclin D1 (CCND1) using HepaRG (AID 2283451). The following applies: mRNA level, 48 h; actives raise or lower the signal. Put shortly: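 Expression of CCND1 was quantified by qRT-PCR on Fluidigm arrays using ACTB, GAPDH and POLR2A as reference genes. HepaRG cultures, plated 48 h beforehand, were dosed for 48 h at up to 100 uM (half-log, 8 points) in 0.5% DMSO.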

Read-out in experiment [9]: flavin-containing dimethylaniline monooxygenases 3 (FMO3), FMO3 (gene 2328)
As to the kind of experiment: LTEA_HepaRG_FMO3: Life Technologies and Expression Analysis (LTEA) Assay for flavin-containing dimethylaniline monooxygenases 3 (FMO3) using HepaRG (AID 2283453). The following applies: mRNA level, 48 h; actives raise or lower the signal. In short, it runs like this:
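Differentiated HepaRG cells in serum-free induction medium, exposed 48 h in duplicate to 8 half-log concentrations up to 100 uM in 0.5% DMSO. FMO3 mRNA by qRT-PCR, normalized to ACTB, GAPDH, POLR2A; bidirectional fit vs DMSO.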

Read-out in experiment [10]: Cytochrome P450 (CYP1A1), CYP1A1 (gene 1543)
The experiment can be described thus: LTEA_HepaRG_CYP1A1: Life Technologies and Expression Analysis (LTEA) Assay for Cytochrome P450 (CYP1A1) using HepaRG (AID 2283454). To be noted: mRNA level, 48 h; actives raise or lower the signal. In short, it runs like this:
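CYP1A1 transcript levels measured by Fluidigm qRT-PCR against three housekeeping genes, 48 h after chemical dosing of human HepaRG cells (highest concentration 100 uM, half-log steps, 0.5% DMSO vehicle). Gain or loss of signal fitted relative to DMSO.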

Read-out in experiment [11]: CFLAR gene, CFLAR (gene 8837)
The experiment can be described thus: LTEA_HepaRG_CFLAR: Life Technologies and Expression Analysis (LTEA) Assay for CFLAR gene using HepaRG (AID 2283455). To be noted: mRNA level, 48 h; actives raise or lower the signal. In short, it runs like this:
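HepaRG cells were plated for 48 h, switched to serum-free induction medium, then exposed in duplicate for 48 h to 8 concentrations (top 100 uM, half-log steps, 0.5% DMSO). CFLAR mRNA was measured by qRT-PCR, normalized to ACTB, GAPDH and POLR2A.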

Read-out in experiment [12]: Forkhead box O1 (FOXO1), FOXO1 (gene 2308)
The experiment can be described thus: LTEA_HepaRG_FOXO1: Life Technologies and Expression Analysis (LTEA) Assay for Forkhead box O1 (FOXO1) using HepaRG (AID 2283456). To be noted: mRNA level, 48 h; actives raise or lower the signal. Put shortly:
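Differentiated human HepaRG cells in serum-free induction medium were exposed in duplicate for 48 h to eight half-log concentrations (top 100 uM, 0.5% DMSO). FOXO1 mRNA was measured by TaqMan qRT-PCR, normalised to ACTB, GAPDH and POLR2A, and fitted bidirectionally against DMSO.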

Read-out in experiment [13]: growth arrest and DNA damage 45 (GADD45A), GADD45A (gene 1647)
The experiment can be described thus: LTEA_HepaRG_GADD45A: Life Technologies and Expression Analysis (LTEA) Assay for growth arrest and DNA damage 45 (GADD45A) using HepaRG (AID 2283458). The following applies: mRNA level, 48 h; actives raise or lower the signal. In short, it runs like this:
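Cells plated and cultured 48 h, switched to serum-free induction medium, then dosed for 48 h (100 uM top, half-log dilutions, 0.5% DMSO). RNA was isolated and transcript measured by Fluidigm qRT-PCR.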

Read-out in experiment [14]: Forkhead box O3 (FOXO3), FOXO3 (gene 2309)
As to the kind of experiment: LTEA_HepaRG_FOXO3: Life Technologies and Expression Analysis (LTEA) Assay for Forkhead box O3 (FOXO3) using HepaRG (AID 2283459). The following applies: mRNA level, 48 h; actives raise or lower the signal. In short, it runs like this:
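Differentiated human HepaRG cells in serum-free induction medium were exposed in duplicate for 48 h to eight half-log concentrations up to 100 uM in 0.5% DMSO. FOXO3 mRNA was quantified by qRT-PCR, normalized to ACTB, GAPDH and POLR2A, with bidirectional fitting versus DMSO.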

Read-out in experiment [15]: ABC Transporter (ABCB1), ABCB1 (gene 5243)
The experiment can be described thus: LTEA_HepaRG_ABCB1: Life Technologies and Expression Analysis (LTEA) Assay for ABC Transporter (ABCB1) using HepaRG (AID 2283460). To be noted: mRNA level, 48 h; actives raise or lower the signal. In short, it runs like this:
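Differentiated human HepaRG cells, plated 48 h then switched to serum-free induction medium, were exposed in duplicate to eight half-log concentrations up to 100 uM in 0.5% DMSO for 48 h. ABCB1 mRNA was measured by TaqMan qRT-PCR, normalized to ACTB/GAPDH/POLR2A.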

Read-out in experiment [16]: growth arrest and DNA damage 45 (GADD45B), GADD45B (gene 4616)
As to the kind of experiment: LTEA_HepaRG_GADD45B: Life Technologies and Expression Analysis (LTEA) Assay for growth arrest and DNA damage 45 (GADD45B) using HepaRG (AID 2283461). To be noted: mRNA level, 48 h; actives raise or lower the signal. In short, it runs like this:
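Transcript level quantified by Fluidigm TaqMan qRT-PCR with three housekeeping genes for normalization, analyzed for up- or down-regulation against 0.5% DMSO. HepaRG cultures dosed 48 h at eight half-log concentrations up to 100 uM, duplicates.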

Read-out in experiment [17]: ABC Transporter (ABCC3), ABCC3 (gene 8714)
As to the kind of experiment: LTEA_HepaRG_ABCC3: Life Technologies and Expression Analysis (LTEA) Assay for ABC Transporter (ABCC3) using HepaRG (AID 2283462). The following applies: mRNA level, 48 h; actives raise or lower the signal. In short, it runs like this:
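Transcript level by TaqMan qRT-PCR, normalised to three housekeeping genes, fitted in both directions relative to vehicle. Chemicals tested in duplicate at eight half-log concentrations up to 100 uM for 48 h on HepaRG cells (0.5% DMSO).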

Read-out in experiment [18]: ABC Transporter (ABCC2), ABCC2 (gene 1244)
The experiment can be described thus: LTEA_HepaRG_ABCC2: Life Technologies and Expression Analysis (LTEA) Assay for ABC Transporter (ABCC2) using HepaRG (AID 2283464). To be noted: mRNA level, 48 h; actives raise or lower the signal. Put shortly:
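Endpoint is ABCC2 transcript level from qRT-PCR, normalized to three housekeeping genes and fitted bidirectionally relative to DMSO. Human HepaRG cells received test chemical for 48 h at up to 100 uM (8 points, half-log steps, 0.5% DMSO), duplicate wells.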

Read-out in experiment [19]: ATP-citrate lyase (ACLY), ACLY (gene 47)
As to the kind of experiment: LTEA_HepaRG_ACLY: Life Technologies and Expression Analysis (LTEA) Assay for ATP-citrate lyase (ACLY) using HepaRG (AID 2283466). The following applies: mRNA level, 48 h; actives raise or lower the signal. Put shortly: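 Differentiated human HepaRG cells in serum-free induction medium exposed 48 h, in duplicate, to eight half-log concentrations from 100 uM top in 0.5% DMSO; ACLY mRNA measured by qRT-PCR, normalized to ACTB, GAPDH, POLR2A, fitted bidirectionally versus DMSO.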

Read-out in experiment [20]: catalase (CAT), CAT (gene 847)
The experiment can be described thus: LTEA_HepaRG_CAT: Life Technologies and Expression Analysis (LTEA) Assay for catalase (CAT) using HepaRG (AID 2283452). To be noted: mRNA level, 48 h; actives raise or lower the signal. In short, it runs like this:
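Differentiated HepaRG cells in serum-free induction medium were dosed 48 h in duplicate, eight half-log concentrations from 100 uM in 0.5% DMSO. Transcript measured by TaqMan qRT-PCR, normalised to ACTB/GAPDH/POLR2A, fitted bidirectionally against DMSO.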

Sequence of Fatty acid synthase (Homo sapiens) (P49327 whole entry, looked up): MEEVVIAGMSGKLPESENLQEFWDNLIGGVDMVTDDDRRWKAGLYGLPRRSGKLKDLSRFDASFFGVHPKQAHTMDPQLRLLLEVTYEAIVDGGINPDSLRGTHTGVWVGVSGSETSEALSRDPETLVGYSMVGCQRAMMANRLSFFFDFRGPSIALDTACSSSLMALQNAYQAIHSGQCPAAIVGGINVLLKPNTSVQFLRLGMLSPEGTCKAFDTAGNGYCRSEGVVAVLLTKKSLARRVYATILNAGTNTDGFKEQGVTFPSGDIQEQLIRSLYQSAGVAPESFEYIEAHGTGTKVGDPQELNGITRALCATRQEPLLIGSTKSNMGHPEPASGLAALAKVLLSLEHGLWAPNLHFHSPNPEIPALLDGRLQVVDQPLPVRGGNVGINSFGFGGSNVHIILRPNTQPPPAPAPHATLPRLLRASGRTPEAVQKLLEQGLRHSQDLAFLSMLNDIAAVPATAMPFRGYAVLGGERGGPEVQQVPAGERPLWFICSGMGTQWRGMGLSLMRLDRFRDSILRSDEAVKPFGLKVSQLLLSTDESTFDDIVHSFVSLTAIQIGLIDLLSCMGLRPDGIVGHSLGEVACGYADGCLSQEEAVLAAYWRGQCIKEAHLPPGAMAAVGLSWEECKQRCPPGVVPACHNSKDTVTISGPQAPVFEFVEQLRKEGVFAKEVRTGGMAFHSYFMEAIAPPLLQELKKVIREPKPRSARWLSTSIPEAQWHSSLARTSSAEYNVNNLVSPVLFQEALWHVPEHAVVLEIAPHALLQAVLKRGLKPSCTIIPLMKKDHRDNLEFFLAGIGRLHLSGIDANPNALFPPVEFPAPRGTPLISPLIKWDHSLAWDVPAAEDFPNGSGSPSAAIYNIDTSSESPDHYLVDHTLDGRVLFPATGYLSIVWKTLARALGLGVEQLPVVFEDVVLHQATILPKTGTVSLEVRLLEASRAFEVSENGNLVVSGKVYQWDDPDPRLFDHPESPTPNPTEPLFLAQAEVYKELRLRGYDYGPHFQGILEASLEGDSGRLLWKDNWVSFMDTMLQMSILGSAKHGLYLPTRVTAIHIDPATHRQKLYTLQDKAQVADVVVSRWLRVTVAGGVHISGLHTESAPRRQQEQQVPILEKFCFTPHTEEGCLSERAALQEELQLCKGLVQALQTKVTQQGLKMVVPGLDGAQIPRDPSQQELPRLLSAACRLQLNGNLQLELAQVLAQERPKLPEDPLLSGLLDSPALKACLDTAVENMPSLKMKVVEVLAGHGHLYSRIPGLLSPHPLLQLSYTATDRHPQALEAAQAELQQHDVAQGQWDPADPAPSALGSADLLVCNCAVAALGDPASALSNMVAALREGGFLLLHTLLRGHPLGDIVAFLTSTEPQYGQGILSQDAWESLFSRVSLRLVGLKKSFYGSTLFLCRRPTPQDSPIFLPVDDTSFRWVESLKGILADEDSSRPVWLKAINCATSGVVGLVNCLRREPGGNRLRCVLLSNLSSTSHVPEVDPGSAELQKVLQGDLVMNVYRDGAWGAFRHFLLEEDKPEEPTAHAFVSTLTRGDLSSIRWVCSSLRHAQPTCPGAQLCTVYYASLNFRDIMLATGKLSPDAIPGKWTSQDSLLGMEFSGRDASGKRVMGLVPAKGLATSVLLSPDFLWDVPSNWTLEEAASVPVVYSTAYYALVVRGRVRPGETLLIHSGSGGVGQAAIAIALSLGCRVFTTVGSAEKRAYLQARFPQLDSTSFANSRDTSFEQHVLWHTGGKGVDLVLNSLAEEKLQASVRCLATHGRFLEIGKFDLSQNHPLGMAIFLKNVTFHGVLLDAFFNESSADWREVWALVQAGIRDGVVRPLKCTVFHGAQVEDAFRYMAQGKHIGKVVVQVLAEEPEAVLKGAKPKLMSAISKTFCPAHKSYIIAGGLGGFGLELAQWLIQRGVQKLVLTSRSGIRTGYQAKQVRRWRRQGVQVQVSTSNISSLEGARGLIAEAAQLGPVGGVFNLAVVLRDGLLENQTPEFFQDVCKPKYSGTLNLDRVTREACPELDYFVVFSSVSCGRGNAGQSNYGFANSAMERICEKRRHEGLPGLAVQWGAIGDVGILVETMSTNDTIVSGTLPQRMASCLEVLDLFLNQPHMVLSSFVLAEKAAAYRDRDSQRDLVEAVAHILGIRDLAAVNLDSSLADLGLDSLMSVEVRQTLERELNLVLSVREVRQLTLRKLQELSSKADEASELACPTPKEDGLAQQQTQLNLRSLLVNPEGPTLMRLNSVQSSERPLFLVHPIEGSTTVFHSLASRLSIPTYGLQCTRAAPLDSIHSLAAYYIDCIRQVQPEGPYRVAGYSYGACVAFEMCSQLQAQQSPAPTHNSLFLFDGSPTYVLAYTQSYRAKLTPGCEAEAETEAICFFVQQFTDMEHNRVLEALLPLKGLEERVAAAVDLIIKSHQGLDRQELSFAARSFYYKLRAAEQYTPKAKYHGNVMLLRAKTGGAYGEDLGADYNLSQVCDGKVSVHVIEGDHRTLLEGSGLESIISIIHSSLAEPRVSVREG

A word on the AC50: it is the midpoint of the concentration-response curve, whichever way the signal moves. Consider `CCCCCc1ccc(O)cc1`, for which the compound was classed as inactive in [1] and in experiment [2]. In addition, the AC50 in experiment [3] is 50 µM (active).
On to `CCCCCCCCCCCCOS(=O)(=O)O`, for which the result in experiment [4], in experiment [6], in experiment [7], in [8], in [11] and in [12] was inactive. Also, the call in [13], in experiment [14], in experiment [16], in experiment [17] and in [19] was inactive. The AC50 is 80.7 µM (active) in experiment [5]; 85.6 µM (active) in [9]; 61.6 µM (active) in experiment [10]; 77.2 µM (active) in experiment [15]; 86.2 µM (active) in experiment [18].
With `CCCCC=O`, the compound was classed as inactive in experiment [4], in [5], in experiment [6], in experiment [7], in [8] and in experiment [20]. The outcome in experiment [9], in [10], in experiment [11], in experiment [12], in [13] and in experiment [14] was inactive. Besides, the compound was classed as inactive in [15], in experiment [16], in [17], in experiment [18] and in experiment [19].
